Reference: PubChem BioAssay (NCATS)
Inconclusive results are not listed. Values without a mark were called inactive. Activity calls are given as the source filed them. The call rests on the fitted dose curve; in most records, active means well fitted cell-killing curve with a large enough effect; inconclusive means small, poorly fitted or top-dose-only effect; inactive means flat fitted curve, though single readings scatter.

Test: OV-SAHO Cancer Cell Toxicity qHTS against the NCATS CANVASS Library (AID 1347348); further: nearly all actives have a fitted effect of over 55% in size
Conditions: OV-SAHO viability, CellTiter-Glo luminescence, 72 h; series mostly up to 38.3 µM; activity change, negative = cytotoxicity: at the top concentration
Excerpt: Natural products and their derivatives continue to be wellsprings of nascent therapeutic potential. However, many laboratories have limited resources for biological evaluation, leaving their previously isolated or synthesized compounds largely or completely untested. To address this issue, the Canvass library of natural products was assembled (https://tripod.nih.gov/canvass), in collaboration with academic and industry researchers, for quantitative high-throughput screening (qHTS) across a diverse set of cell-based and biochemical assays. The pure (>85% purity by liquid chromatography/mass spectrometry [LC/MS]) Canvass library of 346 natural products were submitted by 45 academic laboratories and companies around the world. We collected pure natural products to circumvent deconvolution and structure elucidation due to time and resource limitations. The library was formatted into 1536-well plates and evaluated in 50 qHTS (in an 11-pnt concentration series) bioassays with broad scope of disease-relevant mechanisms. The resulting data set from 50 different assays was then systematically analyzed to identify overall trends and specific natural products with interesting biological activities. Reported herein are the results of each individual qHTS and their corresponding assay protocol. National Center for Advancing Translational Sciences (NCATS), Rockville, MD National Institute of Health (NIH), Bethesda, Maryland
Cancer Cell Toxicity protocol for cell lines COV-362, OV-KATE, OV-SAHO, UWB1.289, UWB1.289-WTBRCA1, HEK-293, HPAF-II, Panc-1005, SW1088, or U-118MG. 1. In a 1536 well, white solid bottom tissue culture plates (Corning 7494), corresponding cells (COV-362, OV-KATE, OV-SAHO, UWB1.289, UWB1.289-WTBRCA1, HEK-293, HPAF-II, Panc-1005, SW1088, or U-118MG) were dispensed in each well at a final concentration of 1000 cells / well (6uL volume) using the Multidrop Combi (Thermo Fisher Scientific) dispenser. 2. The plates were incubated for 4 hours at 37 degrees C/5% CO2/95% Rh. 3. Compounds were pin transferred (~23nL volume) via Wako Pin-tool (Wako Automation, Richmond VA) equipped with a 1536 pin head. The assay plates were treated with compounds in an 11-pnt concentration series with a final concentration range of […] to 85uM. 4. Bortezomib was used as a single dose control (0.5mM column 4, rows 1 - 32) at a final concentration of 1.9uM and as a 16pnt titration (1mM; 1:2 dilution; 16-points; n = 2; column 3, rows 1 - 32) with final concentration range of 0.1nM - 3.8uM. 5. The assay plates were incubated for 72 hours at 37 degrees C/5% CO2/95% Rh. 6. 3uL CellTiter-Glo detection reagent was then added to the plates (columns 2 - 48, rows 1 - 32) and incubated at room temperature for additional 15min. 7. Luminescence signal was acquired via the ViewLux plate reader (PerkinElmer) using a clear filter, 2 second exposure and 2x binning settings.
On the % scale 0 is the no-effect control and ±100 the full control effect; potency means the concentration at half of the fitted maximal effect.

Question: With `COc1c(O)cc2oc(-c3ccccc3)cc(=O)c2c1O` as the compound, how does the “activity change, negative = cytotoxicity” value read?
Answer: Its value is -9.19%.

Question: For `CCCCCCC[C@@H](C/C=C/CCC(=O)NCCc1c[nH]c2ccccc12)OC`, which “activity change, negative = cytotoxicity” value is on record?
Answer: Its value is -11.7%.

Question: For `C[C@@H](O)[C@H]1OC(=O)C=C2[C@]3(C)[C@H]4[C@H](OC(=O)[C@@]4(C)[C@@H](O)[C@H]4O[C@H]43)[C@H]3O[C@@]231`, which Potency is on record?
Answer: The Potency was 1330 nM (active).

Question: For `O=C(O)[C@@]12CO[C@@]3(O)C4CCN(CC[C@H]31)[C@H]4c1c2[nH]c2ccccc12`, which “activity change, negative = cytotoxicity” value is on record?
Answer: Its value is -6.46%.

Question: For `C/C1=C\CC(=O)/C=C/C=C\c2csc(n2)[C@@H](C)NC(=O)C[C@@](S)([C@@H](C)C(=O)O)CC1`, which “activity change, negative = cytotoxicity” value is on record?
Answer: The value was -3.57%.

Question: With `O=c1cc(-c2ccc(O)cc2)oc2c([C@@H]3OC(CO)[C@H](O)[C@@H](O)[C@H]3O)c(O)cc(O)c12` (stereo not given in full) as the compound, how does the “activity change, negative = cytotoxicity” value read?
Answer: The value was 4.97%.

Question: Which “activity change, negative = cytotoxicity” value does the source give for `C/C=C1/CC[C@@H]2c3[nH]c4ccccc4c3CCN2C1` here?
Answer: Its value is -15.7%.

Question: For `C=C1C[C@@]23C=CC(=O)[C@@](C)(CCCC(C)C(=O)O)[C@@H]2C[C@@H]1CC3` (stereo not given in full), which “activity change, negative = cytotoxicity” value is on record?
Answer: The value was -2.23%.

Question: For `CCCCCCCCCCCCCCC[C@H](O)C[C@@H](O)C[C@@H](O)C[C@@H](O)C[C@@H](O)C[C@H]1CC=CC(=O)O1`, which Potency is on record?
Answer: The Potency was 1490 nM (active).

Question: With `O=c1cc(-c2ccc(O)c(O[C@@H]3O[C@H](CO)[C@@H](O)[C@H](O)[C@H]3O)c2)oc2cc(O[C@@H]3O[C@H](CO)[C@@H](O)[C@H](O)[C@H]3O)cc(O)c12` as the compound, how does the “activity change, negative = cytotoxicity” value read?
Answer: The value was -8.35%.

Question: For `CC[C@@H]1C[C@@]2(CC)OC(=O)[C@@]3(CC)OC(=O)[C@@H]1[C@@H]23`, which “activity change, negative = cytotoxicity” value is on record?
Answer: Its value is -0.535%.

Question: With `O=Cc1ccc2n1C[C@@]1(OC2)O[C@H](CO)[C@@H](O)[C@@H]1O` as the compound, how does the “activity change, negative = cytotoxicity” value read?
Answer: Its value is -19.3%.

Question: For `C=C1C(=O)C[C@H]2C[C@@H]1[C@]2(C)CCC=C(C)C`, which “activity change, negative = cytotoxicity” value is on record?
Answer: Its value is -8.68%.

Question: Which “activity change, negative = cytotoxicity” value does the source give for `O=C(OC1Cc2c(O)cc(O)cc2OC1c1cc(O)c(O)c(O)c1)c1cc(O)c(O)c(O)c1` (stereo not given) here?
Answer: The value was -13.5%.

Question: For `C[C@@H]1C(=O)[C@]23CC[C@H]1C[C@]21O[C@H]2C(C)(C)C=CC(=O)[C@]23COC1=O`, which “activity change, negative = cytotoxicity” value is on record?
Answer: The value was 4.16%.

Question: With `COc1ccc(/C=C2\COc3cc(O)ccc3C2=O)cc1` as the compound, how does the “activity change, negative = cytotoxicity” value read?
Answer: Its value is -15.7%.

Question: For `CC(=O)NC[C@@H]1O[C@H](CC/C=C(C)/C(C)=C/C=O)[C@H](C)C[C@H]1O`, which “activity change, negative = cytotoxicity” value is on record?
Answer: Its value is -7.85%.

Question: For `C/C(=C\[C@H](C)C(=O)CCCC1CC(=O)NC(=O)C1)C(O)[C@@H](C)[C@H](O)C/C=C/CC/C=C/C(=O)O` (stereo not given in full), which “activity change, negative = cytotoxicity” value is on record?
Answer: The value was -10.6%.

Question: Which “activity change, negative = cytotoxicity” value does the source give for `CC1C(=O)C23CCC1C[C@@]21O[C@H]2C(C)(C)C=CC(=O)[C@@]23COC1=O` (stereo not given in full) here?
Answer: Its value is 0.613%.

Question: For `CC1=CC[C@@]2(C[C@@H]1O)[C@@H](C(=O)O)CC[C@H]2C(C)C`, which “activity change, negative = cytotoxicity” value is on record?
Answer: The value was -3.95%.

Question: For `COc1ccc2cc(NC(=O)C3=NO[C@H]4[C@H](O)C=C[C@@H](Cl)[C@@]4(O)C3)c(=O)oc2c1OC`, which “activity change, negative = cytotoxicity” value is on record?
Answer: Its value is -10.6%.

Question: With `COc1cc(/C=C2/C(=O)N(c3ccc(O)cc3C(=O)O)[C@H](c3ccc(O)c(OC)c3)C2C(=O)Nc2ccc(O)cc2C(=O)O)ccc1O` (stereo not given in full) as the compound, how does the “activity change, negative = cytotoxicity” value read?
Answer: The value was 1.47%.

Question: With `C=C1C[C@@]23C=CC(=O)[C@@](C)(CCC(=O)Nc4c(OC5O[C@H](CO)[C@@H](O)[C@H](O)[C@H]5O)ccc(C(=O)O)c4O)C2C[C@@H]1CC3` (stereo not given in full) as the compound, how does the “activity change, negative = cytotoxicity” value read?
Answer: Its value is -1.75%.

Question: Which Potency does the source give for `C=CC(=C)CC[C@]1(C)[C@H]2C[C@H](OC(=O)C(C)CC)C=C3[C@H](OC(C)=O)O[C@H](OC(C)=O)[C@@]32[C@H](OC)C[C@@H]1C` (stereo not given in full) here?
Answer: The Potency was 2730 nM (active).

Question: For `C=C(C)[C@@H]1CC[C@]2(C)CC[C@]3(C)[C@H](CC[C@@H]4[C@@]5(C)CC[C@H](O)C(C)(C)[C@@H]5CC[C@]43C)[C@@H]12`, which Potency is on record?
Answer: The Potency was “inactive”.

Question: For `CC1(C)C=Cc2c(ccc3c2OC[C@@H](c2ccc(O)cc2O)C3)O1`, which “activity change, negative = cytotoxicity” value is on record?
Answer: Its value is 0%.

Question: Which Potency does the source give for `C=C(C)C(=O)O[C@H]1C[C@H](C)[C@@H](OC(C)=O)CC[C@@]2(C)O[C@@H]2[C@H]2OC(=O)C(COC(C)=O)=C12` here?
Answer: Its Potency is 2360 nM (active).

Question: For `CS/C=C/C(N)=O`, which “activity change, negative = cytotoxicity” value is on record?
Answer: The value was 0%.

Question: For `O=C1C[C@@H](c2ccc(O)c(-c3c(O)cc(O)c4c3O[C@H](c3ccc(O)cc3)CC4=O)c2)Oc2cc(O)cc(O)c21`, which “activity change, negative = cytotoxicity” value is on record?
Answer: The value was -14.6% [at 22.9 µM].

Question: Which “activity change, negative = cytotoxicity” value does the source give for `C=C1[C@H]2CC[C@@]3(C=CC(=O)[C@@](C)(CCC(=O)Nc4c(O)ccc(C(=O)O)c4O)C3C2)[C@H]1O` (stereo not given in full) here?
Answer: The value was -6.07%.

Question: For `C/C=C/C=C/C1(O)C2C=C3C(=O)CC45C(=O)C(O)=C(C)C(=O)C4C1C1(C(=O)C(O)=C(C)C(=O)C351)C2C` (stereo not given), which “activity change, negative = cytotoxicity” value is on record?
Answer: Its value is -13.9%.

Question: Which “activity change, negative = cytotoxicity” value does the source give for `COc1cc(O)c2c3c(c(O)cc(C)c13)C(=O)OC2` here?
Answer: The value was 0.673%.

Question: Which “activity change, negative = cytotoxicity” value does the source give for `C[C@@H]1C[C@H]2C[C@]3(CCCCN3C)[C@@H]3C[C@H]2[C@H](C1)N(C)C3` here?
Answer: The value was 1%.

Question: For `CN1CC[C@]2(c3cccc4c3N[C@@H]3N(C)CC[C@]43[C@@]34CCN(C)[C@@H]3Nc3ccccc34)c3ccccc3N[C@H]12`, which Potency is on record?
Answer: Its Potency is 18800 nM (active).

Question: For `O=C(O)[C@@]12COC3(O)C1CCN1CC[C@H]3[C@@H]1c1c2[nH]c2ccccc12`, which “activity change, negative = cytotoxicity” value is on record?
Answer: The value was -14%.

Question: With `Oc1ccc(C2c3c(O)cc(O)cc3[C@@H]3C(c4ccc(O)cc4)c4c(O)cc(O)cc4[C@H]23)cc1` (stereo not given in full) as the compound, how does the “activity change, negative = cytotoxicity” value read?
Answer: The value was -16.3%.

Question: For `C=C1C[C@@]23C=CC(=O)[C@@](C)(CCC(=O)Nc4c(O)ccc(C(=O)O)c4O)C2C[C@@H]1CC3` (stereo not given in full), which “activity change, negative = cytotoxicity” value is on record?
Answer: The value was -9.31%.

Question: With `C=C[C@]1(C)CC[C@@H]([C@H](C)C(=O)OCC)O1` as the compound, how does the “activity change, negative = cytotoxicity” value read?
Answer: The value was 4.73% [at 22.9 µM].

Question: With `CN1C(=O)[C@]23SS[C@@]1(C)C(=O)N2[C@H]1Nc2ccccc2[C@]1(c1c[nH]c2ccccc12)[C@@H]3O` as the compound, how does the Potency read?
Answer: The Potency was 838 nM (active).

Question: With `C/C=C/c1cc(OC)c2c(c1)[C@@H](C)[C@H](c1ccc(O)c(OC)c1)O2` as the compound, how does the “activity change, negative = cytotoxicity” value read?
Answer: Its value is 0.565%.
